Our source for the relative cell viability values is the supplement of paper PMC9399229.

Counter-ions that a name gives are not always drawn. In all, about 1,900 compounds were measured (“relative cell viability (CellTiter-Glo), compound plus cabozantinib, relative to the cabozantinib arm (arm median 1.05; reference not stated)”: median about 1.1, lowest 2% from about 0.15 on). For the sample, the lowest values were picked, then their nearest neighbours and some compounds at random.

The assay deals with Hep3B. Briefly: relative cell viability (CellTiter-Glo), compound plus cabozantinib, relative to the cabozantinib arm (arm median 1.05; reference not stated) (fraction); higher = more viable cells (less growth inhibition). As to conditions: cabozantinib 2 µM; 4 days. (Cellular ATP, detected with luciferase, serves as a proxy for viable cell number.)
As for `O=C(O)CC1CC(c2ccccc2)=NO1` (configuration not stated), the relative cell viability came out at 1.1. Then `CC(C(O)c1ccc(O)cc1)N1CCC(Cc2ccccc2)CC1` (configuration not stated) [Ifenprodil Tartrate], with 1.13; and `CS(=O)(=O)CCNCc1ccc(-c2ccc3ncnc(Nc4ccc(OCc5cccc(F)c5)c(Cl)c4)c3c2)o1` [Lapatinib], with 0.971. The result for `CS(=O)(=O)CCNCc1ccc(-c2ccc3ncnc(Nc4ccc(OCc5cccc(F)c5)c(Cl)c4)c3c2)o1` reads 1.03; that for `COC(=O)c1ccc2c(c1)NC(=O)/C2=C(\Nc1ccc(N(C)C(=O)CN2CCN(C)CC2)cc1)c1ccccc1` [Nintedanib (BIBF 1120)], 0.806. The result for `CN(C)Cc1cccc(N/C(=C2\C(=O)Nc3cc(C(N)=O)ccc32)c2ccccc2)c1` reads 0.924; that for `CCS(=O)(=O)Nc1ccc2c(c1)/C(=C(/Nc1ccc(CN3CCCCC3)cc1)c1ccccc1)C(=O)N2` [Hesperadin], 0.123. As to `O=C1NCC2(CCN(CCc3ccccc3)CC2)O1` [Fenspiride HCl], the relative cell viability stood at 1.16. Then `CCCCN(Cc1ccc(C(=O)NO)cc1)C(=O)Nc1ccccc1` [Nexturastat A], with 0.953.

With `CC(=O)Nc1ccc(C(=O)Nc2ccccc2N)cc1` [CI994 (Tacedinaline)], the relative cell viability amounted to 1.14.

Turning to `CC(C)[C@H](C(=O)Nc1ccc(C(=O)NO)cc1)c1ccccc1`, the relative cell viability is 0.142. The result for `CC(C(=O)O)c1ccc2c(c1)Cc1cccnc1O2` (configuration not stated) [Pranoprofen] reads 1; that for `CNC(=O)c1ccccc1Nc1nc(Nc2ccc(N3CCOCC3)cc2OC)ncc1Cl`, 0.155; that for `COc1cc(N2CCC(N)CC2)ccc1Nc1ncc(Cl)c(-c2c[nH]c3ccccc23)n1`, 0.119.

As for `CCOc1cc(N2CCC(O)CC2)ccc1Nc1ncc2c(n1)N(C)c1ccccc1C(=O)N2C`, the relative cell viability was found to be 1.09. The result for `CC/C(=C(/CC)c1ccc(O)cc1)c1ccc(O)cc1` [Diethylstilbestrol] reads 1.21; that for `CCCCNc1ncc(C(=O)NCc2ccc(-n3ccnc3)cc2)c(NC2CCC(O)CC2)n1` (configuration not stated), 0.996; that for `Cc1cc(C#N)cc(C)c1Oc1nc(Nc2ccc(C#N)cc2)nc(N)c1Br` [Etravirine (TMC125)], 1.23. Consider `c1cc(-c2cnn3cc(-c4ccc(N5CCNCC5)cc4)cnc23)c2cccnc2c1`, for which the relative cell viability turned out to be 0.148. On to `COc1ccc(-c2cnc3c(-c4cccc5ncccc45)cnn3c2)cc1`, for which the relative cell viability amounted to 1.08. Then `COc1cc(-c2cc(-c3ccc(N4CCNCC4)cc3)cnc2C)cc(OC)c1OC`, with 1.01; and `CS(=O)(=O)N1CCc2c(-c3cnc(N)nc3)nc(N3CCOCC3)nc21`, with 0.228; and `CNC(=O)c1ccccc1Nc1cc(Nc2ccc(N3CCOCC3)cc2OC)ncc1C(F)(F)F`, with 1.05. The result for `CCCCCCCCCCCC[N+](C)(C)CCOc1ccccc1` [Domiphen Bromide] reads 1.02; that for `Cc1[nH]c2ccccc2c1CCNC(=O)c1cccs1`, 1.18. The result for `Cc1[nH]c2ccccc2c1CCNCc1ccc(/C=C/C(=O)NO)cc1` [Panobinostat (LBH589)] reads 0.108; that for `Cc1ccc([N+](=O)[O-])cc1S(=O)(=O)N(C)/N=C/c1cnc2ccc(Br)cn12`, 0.113; that for `CCN(CC)C(=S)SSC(=S)N(CC)CC` [Disulfiram], 0.0898. For the compound `Oc1ncnc2[nH]ncc12` [Allopurinol], the relative cell viability was 0.992.

For `CC(C)[C@H]1CC[C@H](C(=O)N[C@H](Cc2ccccc2)C(=O)O)CC1` [Nateglinide], the relative cell viability was determined as 1.13. Regarding `CC(C)(C)c1nc(-c2cccc(NS(=O)(=O)c3c(F)cccc3F)c2F)c(-c2ccnc(N)n2)s1`, the relative cell viability turned out to be 0.993. The result for `CC(C)N(CCCNC(=O)Nc1ccc(C(C)(C)C)cc1)C[C@H]1O[C@@H](n2ccc3c(N)ncnc32)[C@H](O)[C@@H]1O` reads 1.07; that for `O=C1c2c(O)cc(O)cc2O[C@H](c2cc(O)c(O)c(O)c2)[C@H]1O` [Dihydromyricetin], 0.985.

For the compound `CC(C)[C@H](O)C(=O)N[C@@H](C)C(=O)N[C@@H]1C(=O)N(C)CCc2ccccc21`, the relative cell viability was 1.01. The result for `CCN(c1cc(-c2ccc(CN3CCOCC3)cc2)cc(C(=O)NCc2c(C)cc(C)[nH]c2=O)c1C)C1CCOCC1` reads 0.911; that for `CN1CCN(CCCNc2ncc(Cl)c(-c3cc4c(C(=O)NC5CC5)cccc4s3)n2)CC1`, 1.1. On to `CCNC(=O)CCC/C=C\C[C@@H]1[C@@H](/C=C/[C@@H](O)CCc2ccccc2)[C@H](O)C[C@@H]1O` [Bimatoprost], for which the relative cell viability came to 1.16.

Regarding `C[C@H]1CO[C@@H]2Cn3cc(C(=O)NCc4ccc(F)cc4F)c(=O)c(O)c3C(=O)N12`, the relative cell viability came to 1.1. On to `Cc1noc(NS(=O)(=O)c2ccc(N)cc2)c1C` [Sulfisoxazole], for which the relative cell viability was found to be 1.01. Consider `CCOc1nc2cccc(C(=O)OCc3oc(=O)oc3C)c2n1Cc1ccc(-c2ccccc2-c2noc(=O)[nH]2)cc1` [Azilsartan Medoxomil], for which the relative cell viability worked out at 1.22.

As to `O=C(Nc1ncc(SCCN2CCCC2)s1)[C@]1(c2ccc(S(=O)(=O)C3CC3)cc2)C[C@H]1C1CCCCC1`, the relative cell viability was 0.963. The result for `CCOc1cc(C(=O)N2CCC(N3CCN(C)CC3)CC2)ccc1Nc1ncc2c(n1)N(C1CCCC1)c1ccccc1C(=O)N2C` reads 0.703; that for `CC(C=CC1(O)C(C)=CC(=O)CC1(C)C)=CC(=O)O` (configuration not stated) [Abscisic Acid (Dormin)], 1.08; that for `O=c1c2ccccc2oc2ccccc12` [Xanthone], 1.08. Then `Cc1cc(F)c(Nc2ncnc3cc(OCc4ccccc4)ccc23)cc1O`, with 1.05.

With `O=NO` [Sodium Nitrite], the relative cell viability is 1.09. Then `CCc1c(C(=O)NCCc2ccc(N3CCCCC3)cc2)[nH]c2ccc(Cl)cc12`, with 0.997.

Regarding `CC(C)(C#N)c1cc(Cn2cncn2)cc(C(C)(C)C#N)c1` [Anastrozole], the relative cell viability turned out to be 1.1. Then `C/C(O)=C(\C#N)C(=O)Nc1ccc(C(F)(F)F)cc1` [Teriflunomide], with 0.922; and `CC[C@H](c1ccc(O)cc1)[C@@H](CC)c1ccc(O)cc1` [Hexestrol], with 1.19; and `CC(C(=O)O)c1ccc2c(c1)CC(=O)c1ccccc1S2` (configuration not stated) [Zaltoprofen], with 1.17. The result for `CSc1cccc(Nc2ncc3cc(-c4c(Cl)cccc4Cl)c(=O)n(C)c3n2)c1` reads 0.748; that for `OCC(CO)N[C@H]1C[C@](O)(CO)[C@@H](O)[C@H](O)[C@H]1O` [Voglibose], 1.28; that for `Nc1nc(O)c2ncn(CCC(CO)CO)c2n1` [Penciclovir], 1.08. The result for `CC(ONC(=O)c1cc(C(F)(F)F)cc(C(F)(F)F)c1)C(=O)Nc1ccc(Cl)cc1` (configuration not stated) reads 1.15. Turning to `O=C(Nc1ccccc1)c1ccccc1O` [Salicylanilide], the relative cell viability was 1.1. Then `O=C(Nc1cc(C(F)(F)F)cc(C(F)(F)F)c1)c1cc(Cl)ccc1O`, with 0.122. Then `O=C(O)Cc1cccc(OCCCN(Cc2cccc(C(F)(F)F)c2Cl)CC(c2ccccc2)c2ccccc2)c1`, with 1.15. Then `CCOC(=O)c1ccc(N2NC(=O)C(=Cc3ccc([N+](=O)[O-])o3)C2=O)cc1`, with 1.02; and `CCOCC(O)COc1ccc(NC(=O)CC[S+](C)C)cc1` (configuration not stated) [Suplatast Tosylate], with 1. `CC1(C)CNc2cc(NC(=O)c3cccnc3NCc3ccncc3)ccc21` [Motesanib Diphosphate (AMG-706)]: the relative cell viability was determined as 1.09. The result for `C=CC(=O)Nc1cccc(Nc2nc(Nc3ccc(NC4CN(CCF)C4)cc3OC)ncc2C(F)(F)F)c1` reads 0.885; that for `Cc1ccc(S(=O)(=O)n2c(N)nc3ccccc32)cc1` [ML130 (Nodinitib-1)], 1.2; that for `Cc1ccc2c(=O)c3cccc(CC(=O)O)c3oc2c1C` [DMXAA (Vadimezan)], 1.17. The result for `O=c1cc(CN2CCOCC2)occ1OCCCCCSc1ccnc2cc(C(F)(F)F)ccc12` reads 1.13. `Cc1c(-c2ccc(O)cc2)n(Cc2ccc(OCCN3CCCCCC3)cc2)c2ccc(O)cc12` [Bazedoxifene HCl]: the relative cell viability is 0.867. Then `Cc1cccc(-c2[nH]c(CNc3ccccc3F)nc2-c2ccc3ncnn3c2)n1`, with 1.1. The result for `CC(C=CC(=O)NO)=CC(C)C(=O)c1ccc(N(C)C)cc1` (configuration not stated) [Trichostatin A (TSA)] reads 0.165; that for `CNCc1ccc(C)c(NC(=O)c2ccc(Nc3nc(-c4ccccc4)c4ccccc4n3)cc2)c1`, 0.858; that for `CC(C)N(CC[C@H](c1ccccc1)c1cc(CO)ccc1O)C(C)C`, 1.1. The result for `O=C(c1cccc(Cl)c1F)N1CCN(Cc2cccc(Nc3nccs3)n2)CC1` reads 1.06; that for `O=C(Nc1cccc(Cl)c1)c1ccccn1`, 1.02. `Clc1ccc(NN=C(c2ccccc2)c2ccccn2)nc1`: the relative cell viability came out at 0.087. The result for `C[C@H](CCC(=O)O)[C@H]1CC[C@H]2[C@@H]3C[C@H](O)[C@@H]4C[C@H](O)CC[C@]4(C)[C@H]3CC[C@]12C` [Hyodeoxycholic acid (HDCA)] reads 1.11; that for `COC(=O)[C@H](CCSC)NC(=O)c1ccc(NC[C@@H](N)CS)cc1-c1ccccc1`, 1.16. Then `NC1(Cc2ccc(Cl)cc2)CCN(c2ncnc3[nH]ccc23)CC1`, with 0.989; and `COc1nc(-c2ccc3c(c2)OCO3)n(-c2ccc(NC(=O)CSc3ccccc3)cc2)n1` [SecinH3], with 1.24; and `C[C@@H]1CC(=O)NN=C1c1ccc(NN=C(C#N)C#N)cc1` [Levosimendan], with 1.15. Take `Cc1coc2c1C(=O)C(=O)c1c-2ccc2c1CCCC2(C)C` [Tanshinone IIA]: the relative cell viability turned out to be 0.985. The result for `Nc1nc(N)c2nc(-c3cccc(O)c3)c(-c3cccc(O)c3)nc2n1` reads 0.944; that for `COc1ccc(C(=O)Nc2sc3c(c2C(N)=O)CCCC3)cc1OC`, 1.03; that for `Cc1ccc(NC(=O)C2(c3ccc4c(c3)OC(F)(F)O4)CC2)nc1-c1cccc(C(=O)O)c1` [VX-809 (Lumacaftor)], 0.168. Then `CN(C)CCOc1ccc(/C(=C(/CCCl)c2ccccc2)c2ccccc2)cc1` [Toremifene Citrate], with 1.06. Then `CC(C)C[C@H](NC(=O)[C@H](Cc1ccccc1)NC(=O)c1cnccn1)B(O)O` [Bortezomib (PS-341)], with 0.396; and `O=C(O)CCNC(=O)c1ccccc1` [Betamipron], with 0.99. `O=C(O)c1ccccc1` [Benzoic Acid]: the relative cell viability was 1.12.

As to `CN(NC(=O)CC(=O)NN(C)C(=S)c1ccccc1)C(=S)c1ccccc1` [Elesclomol (STA-4783)], the relative cell viability came out at 0.00669.
